A selection: hits, their analogues and other compounds. The true share with any hit is near 19%.
KB-V1 cytotox = qHTS assay for MDR1-selective chemotherapeutics: Primary screen using the drug-selected MDR subline cells KB-V1 | AID 1347076, 2019 | 3.4% of 400,000 active | KB-V1 MDR cells viability, CellTiter-Glo, 72 h | Potency, µM (top dose mostly 46.1 µM), usual class: cytotoxic; note: nearly all actives have a fitted effect of over 60% in size
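Readout: CellTiter-Glo luminescence, 10 min after addition. Cells: KB-V1 MDR subline, 72 h at 37 degrees C with compound. Analysis: corrected, normalized data fitted to concentration-effect curves.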
KB-3-1 cytotox = qHTS assay for MDR1-selective chemotherapeutics: Primary screen using the parental adenocarcinoma cell KB-3-1; KB-3-1 viability, CellTiter-Glo ATP luminescence, 72 h; Potency, µM (highest dose often 46.1 µM), most hits filed as cytotoxic; 1.4% of 400,000 active; AID 1347075, 2019; note: nearly all actives have a fitted effect of over 60% in size
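Here the drug-naive KB-3-1 line serves as comparator for MDR sub-line selectivity; cells received compound titrations, 72 h at 37 °C, then CellTiter-Glo readout.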
TDP1 cell noCPT = qHTS for Inhibitors of human tyrosyl-DNA phosphodiesterase 1 (TDP1): qHTS in cells in absence of CPT; DT40 Tdp1-/- hTDP1 cells, no CPT, ATP luminescence, 48 h; 15% of 420,000 active; Potency, µM (series often up to 46.2 µM), hits mostly inhibitors; note: nearly all actives have a fitted effect of over 55% in size
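Luminescent ATP content (CellTiter-Glo) served as the growth readout. Knockout chicken DT40 cells expressing human TDP1 were exposed to compounds without camptothecin for a minimum 48 hr at 37 °C.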
HT1080NT lethal = qHTS for induction of synthetic lethality in tumor cells producing 2HG: qHTS for the HT-1080-NT fibrosarcoma cell line; Potency, µM (top dose mostly 46.1 µM), usual class: cytotoxic; HT-1080-NT fibrosarcoma viability, CellTiter-Glo ATP luminescence, 48 h; 1.6% of 360,000 active;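 note: NT is the 2HG producing partner of a matched IDH1 knockdown line; nearly all actives have a fitted effect of over 55% in size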
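750 cells/well, RPMI + 5% FBS; 2 h settle, compound pin-transfer, 48 h at 37 degrees C. CellTiter-Glo 10 min RT, luminescence. Normalized to DMSO and media-only wells.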
DT40 TDP1 CPT = qHTS for Inhibitors of human tyrosyl-DNA phosphodiesterase 1 (TDP1): qHTS in cells in presence of CPT | chicken DT40 Tdp1-/-;hTDP1 cells + 20 nM CPT, ATP luminescence, 48 h | Potency, µM (highest dose often 46.2 µM), hits mostly inhibitors | 12% of 420,000 active | AID 686979, 2013; note: nearly all actives have a fitted effect of over 55% in size
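Chicken DT40 Tdp1-/- cells complemented with human TDP1, 400 cells/well, exposed to compounds plus 20 nM camptothecin for at least 48 h at 37 C; viability read as ATP content by CellTiter-Glo luminescence.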
HT1080 IDH1KD tx = qHTS for induction of synthetic lethality in tumor cells producing 2HG: qHTS for the HT-1080-IDH1KD cell line; HT-1080 IDH1 knockdown viability, ATP luminescence, 48 h; Potency, µM (highest dose often 46.1 µM), most hits filed as cytotoxic; 2% of 360,000 active
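CellTiter-Glo luminescence after 48 h compound exposure at 37 degrees C of IDH1-knockdown HT-1080 cells in 5% FBS RPMI. %Activity scaled between DMSO wells and cell-free media wells, with curves fitted and assigned curve classes.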
Hits are given with their value; 0 = inactive; ? = inconclusive; - = no result shown; [ ] = dose if it differs, or a comment. Calls come from the whole dose curve; as a rule, active = well fitted curve in the direction sought with a large enough effect; inconclusive = small, poorly fitted or top-dose-only effect, or another doubt; inactive = no such curve, though single readings can be large; an effect the other way counts as inactive or inconclusive.

SMILES	KB-V1 cytotox	KB-3-1 cytotox	TDP1 cell noCPT	HT1080NT lethal	DT40 TDP1 CPT	HT1080 IDH1KD tx
CC1CCN(C(=O)C(C)NCc2ccc(F)cc2)CC1 (centres undefined)	0	0	21µM	0	?	0
COc1ncnc2c1ncn2CCCN1CCN(Cc2ccc(C)cc2)CC1	?	0	0	0	0	0
CC(C)Oc1cccc(C(=O)C2CCCN(Cc3cccn3-c3ccccn3)C2)c1 (centres undefined)	?	?	?	23µM	?	21µM
Cn1cc([C@]2(O)C(=O)Nc3ccc(Br)cc32)c2ccccc21	0	0	?	0	?	0
OCCSc1ncnc2c1oc1ccccc12	0	0	0	0	0	0
CN1CCN(C2=C(Cl)C(=O)N(c3cccc(Cl)c3)C2=O)CC1	0	0	0	0	0	0
O=C(N/N=C/c1c[nH]c2ccccc12)c1cc(-c2ccccc2)n[nH]1	0	0	0	?	0	?
Cc1c(C(=O)NCc2cccs2)sc(=O)n1Cc1ccc(S(=O)(=O)N(C)C)cc1	?	?	23µM	0	?	0
CC(=O)c1cccc(NS(=O)(=O)c2ccc3c(c2)N(C(C)=O)CCO3)c1	0	?	21µM	?	?	0
COC(=O)c1ccc(C(=O)Nc2ccc(C(C)C)cc2N)cc1	0	0	0	0	0	0
COc1ccc(C(=O)CC(SCC(NC(C)=O)C(=O)O)c2ccc(Cl)cc2)cc1OC (centres undefined)	13µM	0	?	0	14.6µM	0
CCOc1ccc(NS(=O)(=O)c2ccc(C(=O)N(C)CC(=O)Nc3ccc(C)cc3)cc2)cc1	0	0	16µM	0	?	0
COc1ccc(C2CC(c3ccccc3)=NN2C(=S)Nc2ccccc2)cc1 (centres undefined)	0	0	?	0	?	0
COc1cccc(NC(=O)c2ccc(NCCCN3CCC(C)CC3)c([N+](=O)[O-])c2)c1	0	0	16µM	?	?	?
CN(C(=O)c1ccc(NC(=O)Cc2ccc(NC(=O)C3CCCN(C(=O)C4CCC4)C3)cc2)cc1)C1CC1 (centres undefined)	0	0	0	0	?	0
O=C(CN(Cc1ccc(Br)cc1)S(=O)(=O)c1ccccc1)NCC1CCCO1 (centres undefined)	?	0	?	0	?	0
CCc1cccc(C)c1Nc1c(-c2ccc(N(C)C)cc2)nc2cnccn12	?	?	23µM	-	?	-
CCOc1ccc(N2CC(c3nc4ccccc4n3Cc3cccc(C)c3)CC2=O)cc1 (centres undefined)	0	0	?	-	?	-
O=C1NC(=S)S/C1=C\c1ccc(SCc2ccco2)o1	?	0	?	0	18µM	0
CCc1cc2c(COC(=O)c3cccc(NS(C)(=O)=O)c3)cc(=O)oc2cc1O	0	0	10µM	?	16µM	?
CCC(=O)N1CCC1(C)C(=O)Nc1ccc2scnc2c1 (centres undefined)	0	0	0	0	?	0
COc1ccc(NC(=O)c2ccc3c(=O)n4nc(Nc5ccccc5C)sc4nc3c2)cc1Cl	0	0	5.8µM	-	7.3µM	-
Cc1cccc(Nc2nnc(SCC(=O)c3c(N)n(C4CC4)c(=O)[nH]c3=O)s2)c1	0	0	?	0	0	0
Cc1ccc(CC(=O)Nc2cccc(C(=O)Nc3c(C)n(C)n(-c4ccccc4)c3=O)c2)cc1C	0	0	?	0	?	0
COc1cc(NC(=O)c2cc([N+](=O)[O-])ccc2NC(=O)CNC2CCCCC2)cc(OC)c1	?	0	16µM	0	21µM	0
SMILES	KB-V1 cytotox	KB-3-1 cytotox	TDP1 cell noCPT	HT1080NT lethal	DT40 TDP1 CPT	HT1080 IDH1KD tx
NS(=O)(=O)c1ccc(N=Nc2nc3[nH]cnc(=S)c3[nH]2)cc1	1.16µM	1.16µM	6.31µM	-	5.01µM	-
CCc1nc2ccccc2n1CCCCOc1ccccc1C	?	?	26µM	-	?	-
Cc1cc(NC(=O)c2ccc(NC(=O)C3CCCO3)cc2)ccc1Br (centres undefined)	?	?	23.1µM	?	?	?
CCOc1ccc(Oc2c(/C=N/NC(C)=O)c(C)nn2-c2ccccc2)cc1	0	0	?	0	0	0
CC1=C(C(=O)OCC2CCCCC2)C(c2ccc(Cl)cc2Cl)CC(=O)N1 (centres undefined)	0	0	21µM	-	?	-
COc1ccc(CNC(=O)C2(C)Cc3c(-c4ccc5c(c4)OCO5)ccnc3O2)cc1OC (centres undefined)	0	0	16.4µM	0	?	?
COc1ccc(C2C(C(=O)c3ccccc3)N3c4ccccc4C=CC3C2[N+](=O)[O-])cc1 (centres undefined)	0	0	10µM	?	7.3µM	?
N#CSCC(=O)c1cccc2ccccc12	0	?	4.6µM	?	4.6µM	?
CCOC(=O)c1ccccc1Nc1cn(C(C)=O)c2ccccc12	0	5.8µM	4.61µM	?	3.66µM	?
Cc1cc(C(=O)C(C)OC(=O)C2=NNC(=O)CC2)c(C)n1-c1ccc(OC(F)F)cc1 (centres undefined)	?	?	21µM	0	?	0
CC(C)OCCCN1CC(=O)N2C(c3cccc([N+](=O)[O-])c3)c3[nH]c4ccccc4c3C[C@H]2C1=O (some centres undefined)	0	?	0	0	?	0
Cc1ccsc1C1Cc2c(C(=O)NCc3cccnc3)c(=O)cc(C)n2-c2ccccc2S1 (centres undefined)	-	-	0	-	0[9.04 µM]	-
CC(=O)c1ccc(S(=O)(=O)N2CCN(CC(=O)Nc3ccccc3C(=O)NC3CC3)CC2)cc1	0	?	?	0	?	0
Cc1ccccc1S(=O)(=O)NC(=NCc1ccc(F)cc1)c1ccccc1	0	0	?	0	?	0
COCCn1c(=O)c(-c2cccc(C#N)c2)nc2cnc(N3CCOCC3)nc21	-	-	0	-	0	-
CCN(CC)C(=O)c1cccc(-c2csc(C(O)c3ccc(F)c(F)c3)n2)c1 (centres undefined)	0	0	?	?	23µM	?
COc1ccc(Cl)cc1NC(=O)Cc1coc2c(C)c(C)ccc12	0	0	?	-	?	-
COc1ccc(-c2cc(C(=O)N3CCCCC3C)no2)cc1OC (centres undefined)	-	-	0	-	0	-
Cc1oc(-c2cccs2)nc1CN1CCC(c2ccccc2)CC1	0	0	0	0	0	0
Cc1cc(C)n(-c2nc(SCC(=O)Nc3nccs3)c3c4c(sc3n2)COC(C)(C)C4)n1	?	0	23.1µM	0	?	0[9.24 µM]
Cn1cnc([N+](=O)[O-])c1SCC(=O)NN	0	0	0	0	0	0
O=S(=O)(Nc1nc2ccccc2nc1Cl)c1ccc(Cl)cc1	?	?	?	0	0	0
NC(=S)NN=C1CCCCCCCC1	0	18.4µM	?	0	2.31µM	0

Source: PubChem
